# VDR inh – inhibitors of human vitamin D receptor; P11473; VDR-SRC2-3 peptide fluorescence polarization, 2 h; Potency, µM, for inactives: max response, negative = inhibition, hits mostly inhibitors; 0.93% of 400,000 active; note: potency is the fitted concentration of half-maximal effect
#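 Fluorescence polarization assay measuring small-molecule disruption of VDR binding to the coregulator peptide SRC2-3. Compounds were pin-transferred (23 nl) into the reagent mix and incubated 2 h at room temperature before reading.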
# PLK1 PBD inh – blocks phosphopeptide binding to human PLK1 polo-box domain; Potency, µM, inactives show max response, negative = inhibition, actives largely listed as inhibitors; P53350; 2.8% of 360,000 active; AID 720504; Plk1 PBD binding of FITC phosphopeptide, fluorescence polarization; note: potency is the fitted concentration of half-maximal effect; series mostly up to about 57 µM; nearly all actives have a fitted effect of over 65% in size
# PI4K2A block – inhibitors of human PI4K2A; purified PI4K2A, ADP-Glo luminescence, 1 h; stronger effect = lower value; Q9BTU6; 0.13% of 420,000 active; activity change, negative = inhibition, % at 76.9 µM; in the data active = activity change below about -50%; inconclusive = mostly about -30% to -49%;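 note: -100% = wells without enzyme as full effect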
#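 Compounds are screened against recombinant PI4K2A using PI as substrate and ATP, the latter dispensed at 300 microM. Reactions run one hour at ambient temperature before ADP-Glo detection; full inhibition defined by wells lacking enzyme.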
# GLS inh – glutaminase GLS (human) inhibition | O94925 | GLS enzymatic activity, qHTS titration | Potency, µM (highest dose often 45.5 µM), for the others: top-dose activity change, negative = inhibition, actives largely listed as inhibitors | 0.21% of 410,000 active | AID 624170; note: potency is the fitted concentration of half-maximal effect
# Target sequence (O94925 whole entry, looked up): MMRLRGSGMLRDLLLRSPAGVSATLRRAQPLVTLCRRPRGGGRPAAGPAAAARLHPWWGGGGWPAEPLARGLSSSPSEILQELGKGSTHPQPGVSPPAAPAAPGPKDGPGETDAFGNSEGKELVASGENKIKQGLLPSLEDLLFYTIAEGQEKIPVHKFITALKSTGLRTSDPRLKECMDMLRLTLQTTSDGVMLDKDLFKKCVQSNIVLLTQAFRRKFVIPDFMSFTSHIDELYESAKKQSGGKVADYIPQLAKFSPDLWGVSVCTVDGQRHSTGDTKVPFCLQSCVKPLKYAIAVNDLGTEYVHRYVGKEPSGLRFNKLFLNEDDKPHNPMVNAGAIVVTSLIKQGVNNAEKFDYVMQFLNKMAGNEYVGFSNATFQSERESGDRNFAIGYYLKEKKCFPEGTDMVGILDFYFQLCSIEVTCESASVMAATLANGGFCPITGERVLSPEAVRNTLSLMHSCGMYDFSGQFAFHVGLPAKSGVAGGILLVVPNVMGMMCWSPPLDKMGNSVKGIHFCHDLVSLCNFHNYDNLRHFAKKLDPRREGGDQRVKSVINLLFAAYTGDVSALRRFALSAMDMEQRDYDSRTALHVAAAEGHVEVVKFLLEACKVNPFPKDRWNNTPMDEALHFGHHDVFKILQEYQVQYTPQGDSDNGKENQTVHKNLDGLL
#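 Coupled fluorescence readout: glutamate oxidase/HRP/Amplex Red detect glutamate formed by hKGA from L-glutamine (1 mM solution added). Buffer 45 mM KH2PO4 pH 8.2, 0.02% Tween-20; reads at t0 and 30 min RT.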
# GCN5L2 inh – inhibitors of human GCN5L2 histone acetyltransferase. Q92830. GCN5L2 HAT assay, ThioGlo1 CoA-SH fluorescence. Potency, µM (top dose mostly 58.9 µM), inactives show at the highest dose activity change, negative = inhibition, usual class: inhibitors. 0.21% of 390,000 active. AID 504327; note: potency is the fitted concentration of half-maximal effect
#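 Free CoA generated was detected with ThioGlo1 (50uM) fluorescence at Ex340nm/Em540nm, read immediately and after 20 min at room temperature. Enzyme, 20 nM in HEPES pH 7.5 buffer, saw compounds 15 min before adding 75uM H3(1-25) peptide and 70uM acetyl-CoA.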
# * marks the source's active call; other numbers are inactive results; u = inconclusive; x = no result shown; ! = not active in a repeat. Hits are enriched below; roughly 3.1% of the tested compounds scored in any of these assays. Unless noted, calls come from the whole dose curve; as a rule, active = well fitted curve in the direction sought with a large enough effect; inconclusive = small, poorly fitted or top-dose-only effect, or another doubt; inactive = no such curve, though single readings can be large; an effect the other way counts as inactive or inconclusive. Unless noted, % is set by controls: 0 for no effect and ±100 for the full control effect.
SMILES,VDR inh,PLK1 PBD inh,PI4K2A block,GLS inh,GCN5L2 inh
COc1cc(-c2nc(CN3CCCN(C(=O)c4ccco4)CC3)c(C)o2)ccc1F,-12%,30µM*,-3,-1%,-1%
C[C@@H]1CCCN1c1cccc2c1S(=O)(=O)N(C1CC1)CCCO2,x,x,-1,x,x
CC(C)(C)c1ccc(C(=O)Nc2sc3c(c2C#N)CCC(C(C)(C)C)C3)cc1 (centres undefined),-4%,x,-5,-13%,-6%
O=C1C(Cl)=C(N2CCOCC2)C(=O)N1c1cccc(Cl)c1,25µM*,-27%,7,-4%,-3%
c1c2c(cc3sc(N4CCOCC4)nc13)OCO2,u,27µM*,-28,15%,-3%
Cc1nc2ccc(NC(=O)c3ccc(Cl)c([N+](=O)[O-])c3)cc2s1,7%,-3%,-3,-3%,2%
O=C(O)CCCCCCCCCCCc1ccccc1,-13%,24µM*,-1,8%,u
COCCNC(=O)Cn1cc(C(=S)N2CCOCC2)c2ccccc21,-9%,30µM*,3,-10%,9%
CN(Cc1ccco1)c1ncnc2ccc(-c3ccc4c(c3)OCO4)cc12,40µM*!,x,-2,0%,-6%
COCC(=O)Nc1c(C(=O)Nc2ccc3c(c2)OCO3)oc2ccccc12,-20%,30µM*,3,-10%,-4%
c1ccc2c(CCC3CCNCC3)c[nH]c2c1,x,x,x,17%,x
CCCN1CNc2c(c(=O)[nH]c(=S)n2CCc2cc(C)ccc2C)C1,3%,x,x,x,x
COc1nc(C#N)nc(N2CCCCC2)n1,-18%,x,x,x,x
O=C(CSc1ncccc1C(=O)O)NC1CCCCCCC1,-26%,27µM*,-2,-4%,-2%
CC(=O)c1ccc2c(c1)C1C=CCC1C(C(=O)O)N2 (centres undefined),-16%,7.5µM*,-13,2.5µM*,u
O=c1oc2ccccc2c(O)c1/C=C1\C=Nc2ccccc21,-9%,0.6µM*,-17,u,-15%
S=C1NCN(Cc2cccnc2)CN1,2%,0%,2,2%,0%
COc1cccc(-c2nc(S(=O)(=O)c3ccc(C)cc3)c(N3CCCCCC3)o2)c1,-22%,x,0,-1%,-3%
O=C(Nc1cccc(Cl)c1)N1CCN2C(=O)c3ccccc3C12c1ccccc1 (centres undefined),-14%,12µM*,1,-30%,-13%
CC(=O)Nc1ccc(NC(=S)NC(=O)/C=C/c2ccc(Cl)cc2)cc1,1%,u,0,-1%,-7%
C=C[C@]1(C)C=C2CC[C@H]3[C@@](C)(CCC[C@@]3(C)C(=O)O)[C@@H]2CC1,-8%,30µM*,2,8%,-12%
Oc1c(Br)cc(Br)cc1/C=N/c1nc2c(s1)CCCC2,u,u,-6,u,x
COc1ccccc1NS(=O)(=O)c1cccc(NC(=S)NCCN2CCOCC2)c1,8%,24µM*,8,5%,2%
COC(=O)c1cn(-c2ccc3c(c2)[C@@]2(CC(=O)N(C)C2c2ccccc2)C(=O)N3CC(C)C)nn1 (some centres undefined),x,x,4,x,x
C[C@H](NC(=O)N1CCn2c1nc1ccccc12)C(=O)NC1CC1,9%,3%,1,0%,-18%
SMILES,VDR inh,PLK1 PBD inh,PI4K2A block,GLS inh,GCN5L2 inh
CCn1nc(C)c2c(-c3ccccc3)cc(=O)n(C(C)C(=O)NCCc3ccc(Cl)cc3)c21 (centres undefined),15%,x,-4,7%,-5%
O=C(O)Cc1ccccc1C(=O)O,-5%,3%,0,-3%,1%
CC12CCC(C/C1=N\N=C1\NC(=O)/C(=C\c3cccc(Br)c3)S1)C2(C)C (centres undefined),-1%,30µM*,-3,-13%,-20%
CN(C)S(=O)(=O)N1CCC(Oc2ccc(C(=O)NC3CCCCC3)cc2)CC1,1%,-13%,2,0%,-1%
CCOC(=O)CSc1nc(N)nc(C)c1Cl,u,30µM*,3,2%,-6%
COC(=O)c1sccc1NC(=O)c1ccccc1,-6%,-12%,2,0%,-18%
CC(=O)Nc1ccc(SC[C@H](Cc2ccccc2)N2CC[C@@H](C(C)(C)C)CCC2=O)cc1,u,9.5µM*,-2,-4%,-13%
Cc1cc(O)c(C=Nc2ccc(Cl)cn2)c(=O)o1,-19%,-13%,-4,16%,-4%
Cc1[nH]n(-c2ccccc2)c(=O)c1C=Nc1ccc(S(=O)(=O)Nc2nccs2)cc1,3%,24µM*,-14,29%,-4%
CCCNc1nc(Nc2ccc(C)c(Cl)c2)c2cnn(C)c2n1,0%,-1%,11,1%,-11%
O=C(Nc1ccc2c(c1)OCO2)c1cc2ncc(Br)cn2n1,-7%,12µM*,u,37%,-29%
CC(=O)c1ccc(OCC(O)CN2CCN(Cc3ccc4c(c3)OCO4)CC2)cc1 (centres undefined),u,27µM*,0,2%,u
NS(=O)(=O)c1ccc(NC(=O)COc2ncnc3sccc23)cc1,-7%,-1%,4,-2%,1%
C#CCNC(=O)CSCc1nc(-c2ccc(OCC)cc2)oc1C,x,x,2,x,x
COc1ccc(CCNc2oc(COc3ccccc3F)nc2C#N)cc1OC,-15%,27µM*,-15,18%,-4%
CCc1ccc(/C=C/C(=O)c2cc(Br)ccc(=O)c2O)cc1,20µM*,21µM*,-8,4%,u
CN[C@@H](CCCN=C(N)N)C(=O)N[C@@H](CCCCN)C(=O)N1CCC[C@H]1C(=O)N[C@@H](Cc1c[nH]c2ccccc12)C(=O)N[C@H](C(=O)N[C@H](CC(C)C)C(=O)O)C(C)(C)C,7%,x,x,x,-15%
CCN(C[C@H]1[C@@H](c2ccc(C3=CCCC3)cc2)[C@H](CO)N1Cc1ccccn1)S(=O)(=O)c1ccccc1[N+](=O)[O-],x,x,-7,x,x
Cc1ccc(S(=O)(=O)Nc2ccc(Br)cc2C(NCC(=O)O)c2ccccc2)cc1 (centres undefined),-18%,-18%,-3,9%,33%
CN1C(=O)C(N=Nc2ccc([N+](=O)[O-])cc2)SC1=S (centres undefined),-1%,13µM*,-6,5%,x
Cc1ccc(OCCN2C(=O)c3ccccc3C2=O)cc1,10%,-2%,1,u,-2%
CC(C)(C)c1ccc(-c2nnc(SCc3ccccc3)n2Cc2ccco2)cc1,x,x,-9,x,x
CO/N=C\CC(=O)Nc1ccc(Cl)cc1Cl,u,21µM*,6,u,-3%
COc1ccc(CN2CN3CCc4ccccc4C3CS2(=O)=O)cc1 (centres undefined),x,x,-1,x,x

# From PubChem
